Screens as filed in PubChem BioAssay.
HIV TAR-Tat: HIV-1 TAR-Tat binding disruption. AID 1259389. HIV-1 TAR RNA, Tat peptide displacement FRET; hits give high values. z-score (concentration not given with the values). 0.6% of 100,000 active; active = z-score of 3 or more in at least 2 runs
CDC25B-CDK2 inh: human CDC25B-CDK2/CyclinA binding inhibition; P30305+P24941; HTRF CDC25B-CDK2/CyclinA binding, anti-His/anti-Flag; hits give high values; z-score (test concentration not listed); 0.72% of 94,000 active; in the data active = z-score above about 3.2
* = called active by the depositor; . = no result shown. Only some compounds are listed: those with a hit (about 0.9% of all), similar ones and a draw of the others.

SMILES	HIV TAR-Tat	CDC25B-CDK2 inh
Cc1c(C(=O)O)sc2ncnc(NCCc3ccco3)c12	0.32	.
CSc1ccc2nnc(-c3ccccc3)n2n1	.	-2.1
Cc1onc(-c2c(Cl)cccc2Cl)c1NC(=O)NNc1ccccn1	.	9.5*
COc1ccc(OC)c(C2CC(c3ccc(C(C)C)cc3)Nc3nnnn32)c1 (centres undefined)	2.4	.
Fc1ccc(NC(=S)Nc2ccc3cn[nH]c3c2)cc1	.	20*
COc1ccc(CNc2ccc3c(c2)ncn3C)cc1OC	1.3	2.3
c1cc(CNc2ccc3c(c2)OCO3)ccn1	0.91	0.08
CSc1ccc(NC(=O)NCCN2CCc3ccccc3C2)cc1	1.5	13*
CC(C)C(=O)N(c1ccc2oc(=O)sc2c1)S(=O)(=O)c1cccs1	0.34	-2.8
CCOc1ccc(Nc2oc(/C=C/c3cccs3)nc2C#N)cc1	-0.98	-1.2
CCOC(=O)C1CCN(c2cc(NCCCC(=O)O)c3c4c(onc24)-c2ccccc2C3=O)CC1	24*	14*
OC(CN1CCCCC1)Cn1c2c(c3ccccc31)CCCC2 (centres undefined)	.	-0.8
N#CC1=C2N=C(N)c3ccccc3N2C2=C(C(=O)CCC2)C1c1cccc(Br)c1 (centres undefined)	-5.1	18*
CCN1CCN(c2cc(NC3CCCCC3)c3c4c(onc24)-c2ccccc2C3=O)CC1	4.3*	-0.46
O=C(CSc1n[nH]c(-c2ccccc2)n1)c1ccc(Cl)cc1	.	-1.4
O=C1COc2ccc(S(=O)(=O)NCc3ccco3)cc2N1	1.5	.
COc1cc(C)c2c(c1C=O)Oc1c(c(C)c(O)c3c1C(O)OC3=O)OC2=O (centres undefined)	0.93	.
O=C1COc2cc(S(=O)(=O)NC3CCCc4ccccc43)c(Cl)cc2N1 (centres undefined)	-3.2	.
O=C(Nc1ccccc1)c1sc(=S)n2c1[nH]c(=O)c1ccccc12	1.5	.
COc1ccc(-c2cc(=O)c3c(O)cc(O)cc3o2)cc1	1.7	.
CSc1ccc(C2CC(=O)N3CN(C)CSC3=C2C#N)cc1 (centres undefined)	0.89	0.34
CCc1nnc2sc(NC(=O)c3ccco3)nn12	1.5	-1.6
COC(=O)c1ccc2c(=O)n3nc(Nc4ccc(OC)cc4)sc3nc2c1	1.4	.
O=C(COc1ccc(F)cc1)OCc1cc(=O)n2c(-c3ccccc3)csc2n1	0.81	.
CCOC(=O)N1CCC(Nc2c(N3CCC(C(N)=O)CC3)c(=O)c2=O)CC1	0.81	-1.4
SMILES	HIV TAR-Tat	CDC25B-CDK2 inh
COc1ccc(C(=O)c2c(N)c(-c3nc(-c4ccccc4)cs3)c3ccccn23)cc1	3.6	-0.57
CCOC(=O)N1CCN(c2cc(NCCCC(=O)O)c3c4c(onc24)-c2ccccc2C3=O)CC1	0.69	-0.95
Cc1cc2nc(-c3cc(NC(=O)c4ccc5c(c4)OCCO5)ccc3O)oc2cc1C	.	-3.2
CSc1ccc(C2CC(=O)N3CN(c4ccccc4)CSC3=C2C#N)cc1 (centres undefined)	-1.2	4.1*
Cc1cc(C)c2c(n1)sc1c(=O)n(CC(N)=O)cnc12	0.51	.
O=C(CCC(=O)N1Cc2cccn2-c2ccccc21)N1CCN(c2ncccn2)CC1	0.95	.
COC(=O)c1c(C)nn2c1NC(=O)CC2	1.2	-0.12
Cc1ccc(C(=O)Nc2ccc(S(=O)(=O)O)c3cc(S(=O)(=O)O)cc(S(=O)(=O)O)c23)cc1NC(=O)c1cccc(NC(=O)Nc2cccc(C(=O)Nc3cc(C(=O)Nc4ccc(S(=O)(=O)O)c5cc(S(=O)(=O)O)cc(S(=O)(=O)O)c45)ccc3C)c2)c1	-11	4.7*
CCCS(=O)(=O)N1CCCc2ccc(NS(=O)(=O)c3ccc(OCC)cc3)cc21	1.6	.
COc1c(O)cc2c(c1O)[C@@H]1O[C@H](CO)[C@@H](O)[C@H](O)[C@H]1OC2=O	1.9	.
Cc1nc2ncnn2c(N2CCN(c3ccccn3)CC2)c1C	1.2	.
CCOc1ccc(CN2CCN(Cc3ccc4c(c3)OCO4)CC2)cc1	1.1	8.4*
CCOC(=O)N1CCN(c2ccc([N+](=O)[O-])s2)CC1	5.2*	.
Cc1cccc(Nc2nc(-c3ccc(O)c(O)c3)cs2)n1	16*	-0.54
CCOC(=O)c1cnc2ccc(Br)cc2c1Nc1ccc(N(C)C)cc1	7.7*	-0.69
Cc1ccc(S(=O)(=O)Nc2c3ccccc3c(O)c3c4c(oc23)CC(C)(C)CC4=O)cc1	.	18*
O=C(O)c1ccc2nc(-c3ccco3)c(-c3ccco3)nc2c1	51*	.
CCN(CC)c1ccc(NS(=O)(=O)c2ccc(-c3ccc(=O)[nH]n3)o2)c(C)c1	-3.3	.
Cc1ccc(C2=NN(C(=O)c3ccncc3)C(O)(C(F)(F)F)C2)cc1 (centres undefined)	.	-1.9
Cc1ccc(/C=C/c2nn3c(-c4ccncc4)nnc3s2)cc1	-1.2	-2.1
Cc1cc2nc(COC(=O)COc3ccc(Cl)cc3)cc(=O)n2o1	0.99	.
Fc1ccc(-c2cn3c(n2)Cc2ccccc2C3)cc1	.	18*
CC(Cc1ccco1)NC(=O)C1=Cc2ccccc2OC1 (centres undefined)	0.48	.
Cc1cccc2c3c(ccc12)C1=C(C(=O)C3=O)[C@@H](C)CO1	17*	.
CC1(C)OC(=O)C(=Cc2ccc(Cl)cc2Cl)C(=O)O1	.	9.2*
SMILES	HIV TAR-Tat	CDC25B-CDK2 inh
Cc1nc2sccn2c1C(=O)NN	.	15*
N/C(=N\O)c1ccc(OCc2ccc(Cl)cc2)cc1	.	-1.9
C[C@H](Cc1ccc(O)c(O)c1)[C@@H](C)Cc1ccc(O)c(O)c1	.	-0.68
CC(C)Cn1cc(NC(=O)Nc2ccc(Br)cc2F)c2ccccc2c1=O	-0.05	14*
Cc1cccc(NS(=O)(=O)c2cc(-c3noc(C)n3)cs2)c1	0.64	.
Cc1ccc(Cn2c(=O)c3cccnc3n(Cc3ccc(C#N)cc3)c2=O)cc1	.	-0.61
O=C1CC(c2ccco2)Cc2[nH]c(=O)c(-c3nc(-c4ccc(Br)cc4)cs3)cc21 (centres undefined)	3.7*	8.2*
Cc1ccc(NC(=O)CSc2nnc(C)n3c2cc2occc23)c(Cl)c1	0.84	.
Cc1cc(C)cc(NC(=O)C(C)CS(=O)(=O)c2ccc3c(c2)NC(=O)C(C)S3)c1 (centres undefined)	-0.17	.
CC1CCCN(CCCNC(=O)CCCN2C(=O)CCn3nc(-c4cccn4C)cc32)C1 (centres undefined)	-9.6	.
COc1ccc(C2CC(=O)N3CN(c4ccc(N(C)C)cc4)CSC3=C2C#N)cc1 (centres undefined)	-0.01	5.5*
O=C(Nc1ccc(F)cc1)c1cc2ccccc2c(=O)s1	1.5	-0.97
CCCN1CCN(c2cc(NCC)c3c4c(onc24)-c2ccccc2C3=O)CC1	-0.63	-1.8
O=C(NCc1ccc2c(c1)OCO2)c1ccc2nc3[nH]c4ccccc4c3nc2c1	1.7	.
O=C(Cn1cnc2nc3c(cc2c1=O)CCCC3)Nc1ccc(F)c(Cl)c1	0.78	.
CCc1nnc(NC(=O)CCS(=O)(=O)c2ccc3c(c2)NC(=O)CS3)s1	-3.6	.
